The record followed here is PubChem BioAssay (NCI).

About 83,000 compounds went through this panel and 20% of them were active in at least one assay; those are over-represented in the sample as a whole.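 Growth was measured after 48 h exposure to one concentration of compound in 96-well plates. Values under 10 count as active.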 Activity calls are given as the source filed them.

The experiment relates to NCI-H23 lung. Put plainly: NCI-60 one-dose screen, 48 h (100 = growth as untreated, 0 = no growth, -100 = all killed). Conditions: 10 µM unless noted.
As to `Oc1c(N=Nc2nn[nH]n2)ccc2ccccc12`, the growth was 72.8% (inactive). Consider `CCN1CCN(c2nc(NNC(=O)Cc3ccccc3)nc(N3CCN(C(c4ccccc4)c4ccccc4)CC3)n2)CC1`, for which the growth was 95.1% (inactive). For `COc1cc(-c2nnc(-c3nc(-c4cc(OC)c(OC)c(OC)c4)n4ccccc34)o2)ccc1N` the value was 67.7% (inactive); for `CCOc1cc(/C=C/C(=O)CC(=O)/C=C/c2ccc(OC(=O)CNCCN(CC)CC)c(OCC)c2)ccc1OC(=O)CNCCN(CC)CC`, -35.6% (active). Next, `Nc1ccc2c(c1Br)Cc1ccccc1-2`: 92% (inactive). Next, `CCOC(=O)C1=CCC(n2cc(C)c(=O)[nH]c2=O)O1` (stereo unspecified): 102% (inactive); `CCCCCN(CCCCC)CCCNc1c2c(nc3ccc(Cl)cc13)CCCC2`: 30.7% (inactive). As to `COc1ccc(-c2nnc3c4[nH]cnc4ncn23)c(OC)c1`, the growth is 22.3% (inactive). For `O=C(Nc1nn2c(-c3cc(C(F)(F)F)cc(C(F)(F)F)c3)nnc2s1)C1CCCC1` the value was -2.97% (active); for `COc1ccc(N2CCN(CC(=O)N3CCN(c4nnc(-c5ccc(Cl)cc5)c(-c5ccc(Cl)cc5)n4)CC3)CC2)cc1`, 81.7% (inactive); for `O=C(O)c1ccc2cccnc2c1O`, 8.65% (active).

With `COC(=O)[C@H]1[C@H]2C[C@@H]3c4[nH]c5cc(OC)ccc5c4CCN3C[C@H]2C[C@@H](OC(=O)/C=C/c2cc(OC)c(OC)c(OC)c2)[C@@H]1OC`, the growth is 93.5% (inactive). For `COc1ccc2nc(-c3ccc(Cl)cc3)cc(-c3nnc(SCC(=O)Nc4ccc(C(C)=O)cc4)n3-c3ccccc3)c2c1` the value was 100% (inactive). For `COc1cc(/C=C/C(=O)C(C(=O)/C=C/c2ccc(OC(=O)CCNC34CC5CC(CC(C5)C3)C4)c(OC)c2)C(=O)CCNC23CC4CC(CC(C4)C2)C3)ccc1OC(=O)CCNC12CC3CC(CC(C3)C1)C2` (stereo unspecified) the value was 32.2% (inactive); for `N#Cc1ccccc1C#Cc1ccccc1C#Cc1ccc(OCCCCCCOc2ccc(C#Cc3ccccc3C#Cc3ccccc3C#N)cc2)cc1`, 99.4% (inactive); for `O=CNc1ccc2c(c1)Cc1cc([N+](=O)[O-])ccc1-2`, 37.9% (inactive). For `N#CC(C#N)C(C#N)C#N` the value was 97.7% (inactive). As for `N/C(=N\c1nc2ccccc2s1)NC(=O)Nc1ccccc1Cl`, the growth was 34.9% (inactive). As for `O=c1c2c(=NCCCN3CCCC3)cc3c(=O)n(CCCN4CCCC4)c(=O)c4c(NCCCN5CCCC5)cc(c(O)n1CCCN1CCCC1)c2c4-3`, the growth is -2.37% (active). Next, `C/C(=C\CCc1ccsc1)CC/C=C(\C)CCCN1CCSCC1`: 89.6% (inactive); `COc1ccc(CC(=O)Nc2nn3c(-c4cc(C(F)(F)F)cc(C(F)(F)F)c4)nnc3s2)cc1`: 35.2% (inactive); `CCCCCCCCCCNCCSS(=O)(=O)O`: 86.2% (inactive). `O=C(Nc1ccccc1)c1cc(-n2cnc([N+](=O)[O-])c2)cc(-n2cnc([N+](=O)[O-])c2)n1`: the growth is 98.6% (inactive). Next, `O=C1/C(=C/c2ccc(F)cc2)Cc2ccccc21`: 99.7% (inactive); `CCN(CC)c1ccc(N=C2C=CC(=O)C=C2NC(C)=O)cc1`: 92.9% (inactive); `C[C@H](C(=O)N[C@@H](Cc1ccc(-c2ccccc2)cc1)C(=O)NC1CC(C)(C)N(C)C(C)(C)C1)c1ccc(-c2ccccc2)c(F)c1`: -71% (active).

For `CSc1nc2nc3c(nc2c(=O)n1C)C(=O)c1ccccc1C3=O`, the growth is -26.4% (active).

Turning to `O=C(C(=O)c1cc(Br)ccc1O)c1cc(Br)ccc1O`, the growth is 19.8% (inactive). On to `O=C1CSC(c2ccccc2O)N1c1nnc(Cn2ccnc2)o1` (stereo unspecified), for which the growth was 67.9% (inactive). For `COc1cccc(N2CCN(CC(=O)N3CCN(c4nnc(-c5ccc(Cl)cc5)c(-c5ccc(Cl)cc5)n4)CC3)CC2)c1` the value was 82.9% (inactive); for `NC(=O)NS(=O)(=O)c1ccc(N2N=C(C(F)(F)F)CC2c2cc(C(F)(F)F)cc(C(F)(F)F)c2)cc1` (stereo unspecified), 91.3% (inactive); for `CC(=O)N1N=C(c2ccc(C(F)(F)F)cc2)CC1c1ccc2c(c1)OCO2` (stereo unspecified), 79.2% (inactive). Next, `CCOc1cc(/C=C/C(=O)C(C(=O)/C=C/c2ccc(OC(=O)CNc3nnc(C)s3)c(OCC)c2)C(=O)CNc2nnc(C)s2)ccc1OC(=O)CNc1nnc(C)s1`: -2.16% (active); `CC(C)N(Cc1ccccc1)c1c(S)ssc1=S`: 22.8% (inactive); `Nc1ccccc1-c1ccn[nH]1`: 110% (inactive). For `FC(F)(F)c1cc(-c2nnc3n2N=C(N2CCCC2)CS3)cc(C(F)(F)F)c1`, the growth is 62.7% (inactive).
